This note sets out measurements from PubChem BioAssay.

The source made the active and inactive calls. Unless noted, no rule for the calls is given here.

Assay [1] in a line: HepG2 liver cancer cell viability effects, profiling panel, resazurin fluorescence, 24 h, PK04 Diversity Set (AID 1172). Also: test concentration not given here. The note with it: higher = more signal.
Assay [2] is described as follows: basal S. cerevisiae growth modulation, no modifier, primary screen, OD600, strain BY4716, 24 h, basal condition (AID 1173). Conditions: OD600, 24 h, higher = more signal, called active from +8 up or from −8 down.
Assay [3] can be described thus: MM1S myeloma cell viability, profiling panel, resazurin fluorescence, basal, 24 h, PK04 Diversity Set (AID 1174).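 Also: MM1S multiple myeloma cell line; test concentration not given here.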 Conditions: higher = more signal, called active from +8 up or from −8 down.
Assay [4] concerns the target Dihydroorotate dehydrogenase (quinone), mitochondrial (Plasmodium falciparum (isolate 3D7)) (UniProt Q08210). Description: PfDHODH enzyme inhibitors, primary screen, biochemical, C-terminal His tag, absorbance 600 nm (AID 1175).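 Also: recombinant parasite enzyme with a five histidine tag at its C terminus; test concentration not given here.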 The note with it: DCIP absorbance 600 nm, higher = more signal, called active from +8 up or from −8 down.
Assay [5] is described as follows: P. aeruginosa biofilm formation inhibitors, primary screen, strain PAO1, LB-PBS medium, absorbance 600 nm (AID 1176). Also: test concentration not given here. Conditions: P. aeruginosa PAO1 growth/biofilm, A600, 12 h; higher = more signal.
The nature of assay [6]: S. cerevisiae RM11-1a growth modifiers, primary screen, strain RM11-1a, OD600, basal, 24 h (AID 1177).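 Also: cultures grown under basal conditions with no added stressor; test concentration not given here.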 The note with it: OD600, 24 h, higher = more signal, called active from +8 up or from −8 down.
The nature of assay [7]: E. coli acrAB mutant growth effects, primary screen, E. coli filamentation inducers, strain DRC39, OD650, 24 h (AID 1178).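 Also: growth measured as culture turbidity by optical density at 650 nm; test concentration not given here.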 Conditions: higher = more signal, called active from +8 up or from −8 down.
Assay [8] can be described thus: E. coli acrAB mutant growth effects, primary screen, E. coli filamentation inducers, strain DRC39, OD650, 48 h (AID 1179).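 Also: screen aims at cell division blockers that make cells filament.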 Conditions: E. coli DRC39 delta-acrAB growth, higher = more signal, called active from +8 up or from −8 down.
Assay [9] in a line: RPMI8226 myeloma cell viability, profiling panel, resazurin fluorescence, basal, 24 h, PK04 Diversity Set (AID 1180).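 Also: RPMI8826 multiple myeloma cell line at 5000 cells per well; test concentration not given here.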 Conditions: higher = more signal.
The target in assay [10] is E3 ubiquitin-protein ligase XIAP (Homo sapiens) (UniProt P98170). Description: XIAP binders, primary screen, biophysical, small-molecule microarray, fluorescence 635 nm (AID 1181).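 Also: score merges 667 nm emission and signal to noise over triplicate slides.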 Conditions: small-molecule microarray binding, higher = more signal.
E3 ubiquitin-protein ligase XIAP (Homo sapiens), sequence (P98170 whole entry, looked up): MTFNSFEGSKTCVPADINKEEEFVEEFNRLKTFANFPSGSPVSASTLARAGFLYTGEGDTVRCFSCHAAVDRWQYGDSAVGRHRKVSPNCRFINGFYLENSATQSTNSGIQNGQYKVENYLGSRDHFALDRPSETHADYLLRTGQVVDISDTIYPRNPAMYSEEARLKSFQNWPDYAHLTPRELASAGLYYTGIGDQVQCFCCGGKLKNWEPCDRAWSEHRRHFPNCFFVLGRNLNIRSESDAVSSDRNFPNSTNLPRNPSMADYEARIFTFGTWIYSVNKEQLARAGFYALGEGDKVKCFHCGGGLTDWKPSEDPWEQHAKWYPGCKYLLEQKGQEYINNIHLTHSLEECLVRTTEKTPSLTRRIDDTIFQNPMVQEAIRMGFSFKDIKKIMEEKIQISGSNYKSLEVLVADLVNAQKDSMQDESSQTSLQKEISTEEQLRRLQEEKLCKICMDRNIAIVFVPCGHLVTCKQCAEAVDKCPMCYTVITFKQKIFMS

Dihydroorotate dehydrogenase (quinone), mitochondrial (Plasmodium falciparum (isolate 3D7)), sequence (Q08210 whole entry, looked up): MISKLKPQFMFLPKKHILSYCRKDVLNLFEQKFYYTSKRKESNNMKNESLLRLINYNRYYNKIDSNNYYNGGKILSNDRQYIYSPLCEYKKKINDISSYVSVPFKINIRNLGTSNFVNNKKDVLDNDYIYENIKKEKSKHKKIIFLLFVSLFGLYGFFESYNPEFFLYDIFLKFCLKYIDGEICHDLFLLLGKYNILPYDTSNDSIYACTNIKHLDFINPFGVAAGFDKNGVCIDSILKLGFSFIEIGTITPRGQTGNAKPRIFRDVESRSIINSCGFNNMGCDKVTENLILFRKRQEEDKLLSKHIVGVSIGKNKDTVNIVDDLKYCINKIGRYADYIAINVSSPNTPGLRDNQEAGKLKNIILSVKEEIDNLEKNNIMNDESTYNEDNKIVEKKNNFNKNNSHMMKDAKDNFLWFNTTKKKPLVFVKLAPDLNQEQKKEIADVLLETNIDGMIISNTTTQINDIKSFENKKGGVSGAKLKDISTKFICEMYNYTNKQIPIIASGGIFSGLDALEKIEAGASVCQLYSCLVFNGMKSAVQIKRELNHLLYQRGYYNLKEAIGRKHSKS

`COc1ccc(CCNC(=O)[C@@H]2c3ccccc3C(=O)N(c3ccc(C)cn3)[C@H]2c2ccc(CO)cc2)cc1`: the z-score was 0.594 in assay [1]; -0.742 (inactive) in assay [2]; -0.806 (inactive) in assay [3]; 0.525 (inactive) in assay [5]; -0.195 (inactive) in assay [6]; 0.0636 (inactive) in [7]. Further, the z-score in assay [8] is -0.113 (inactive); in [9], 1. Further, the results for the composite z-score in assay [4] and in [10] were -0.204 (inactive) and -0.267, respectively.

Take `C[C@@H](c1ccccc1)N1C(=O)[C@H]2[C@H]3[C@H](O)C=CC(=O)[C@@H]3CC[C@H]2C1=O`: the z-score is -0.0507 in assay [1]; -0.697 (inactive) in assay [2]; 0.711 (inactive) in assay [3]; -0.319 (inactive) in assay [5]; -0.701 (inactive) in assay [6]; 0.0826 (inactive) in assay [7]. For the same compound, the z-score in assay [8] was -0.286 (inactive); in [9] it was 0.982. In addition, the composite z-score in assay [4] was -0.366 (inactive); in assay [10], 0.126.

For `CCCNC(=O)OC[C@H]1O[C@H](CCON=C2[C@H]3CCn4c(=O)n(-c5ccccc5)c(=O)n4[C@H]3[C@H](O)[C@@H]3O[C@H]23)C=C[C@@H]1Oc1ccc(OC)cc1`, the z-score in assay [1] was -0.633; in assay [2], -0.521 (inactive); in assay [3], -1.52 (inactive); in [5], 0.0767 (inactive); in [6], 0.12 (inactive); in [7], 0.621 (inactive). Moreover, the z-score in assay [8] was 1.13 (inactive); in [9], -2.05. For the same compound, the composite z-score in [4] is 0.017 (inactive); in [10], -0.2.

Turning to `CC(C)CON=C1[C@H]2CCn3c(=O)n(-c4ccccc4)c(=O)n3[C@H]2[C@H](O)[C@@H]2O[C@H]12`, the z-score in assay [1] was -0.771; in assay [2] it was -0.813 (inactive); in [3], -1.21 (inactive); in assay [5] it was -0.225 (inactive); in [6] it was 0.0254 (inactive); in assay [7] it was 0.276 (inactive). In addition, the z-score in assay [8] is 0.596 (inactive); in assay [9], -0.822. The composite z-score in assay [4] was -0.422 (inactive); in [10] it was -0.032.

Turning to `COc1ccc(-c2ccc3c(n2)CCCN3CC(O)CN2CCCc3nc(C)c(C)cc32)cc1` (stereo not given), the z-score in [1] is -0.671; in assay [2], -1.75 (inactive); in assay [3], -0.559 (inactive); in [5], 0.274 (inactive); in [6], -0.256 (inactive); in [7] it was 0.975 (inactive). Besides, the z-score in assay [8] was 0.65 (inactive); in [9], -0.836. Moreover, the composite z-score is 1.18 (inactive) in assay [4] and 1.15 in assay [10].

For the compound `Cc1cc(C)c(-c2cc([C@H](C)ON=C3[C@H]4CCn5c(=O)n(-c6ccccc6)c(=O)n5[C@H]4[C@H](O)[C@@H]4O[C@H]34)on2)c(C)c1`, the z-score in assay [1] is -0.991; in assay [2], -0.752 (inactive); in [3], -1.89 (inactive); in assay [5], -0.242 (inactive); in assay [6] it was 0.615 (inactive); in assay [7] it was 0.663 (inactive). In addition, the z-score in assay [8] is 0.421 (inactive); in assay [9] it was -2.22. Further, the composite z-score in [4] is -0.297 (inactive); in assay [10] it was -0.196.

Consider `C[N+](C)(C)CCCCCCNC(=O)[C@@H]1C[C@@H]2C(=O)N3CCC[C@H]3C(=O)N2[C@@H]1c1cccc(OCCO)c1`, for which the z-score is 2.14 in [1]; -0.887 (inactive) in assay [2]; 0.984 (inactive) in assay [3]; 0.808 (inactive) in [5]; -0.183 (inactive) in assay [6]; 0.0995 (inactive) in [7]. For the same compound, the values for the z-score in assay [8] and in assay [9] were -0.514 (inactive) and -0.245, respectively. Further, the composite z-score in assay [4] was -1.83 (inactive); in assay [10], -0.0655.

Regarding `CC[C@@H](c1ccccc1)n1c(=O)n2n(c1=O)[C@H]1[C@H](O)[C@@H]3O[C@@H]3C(=NOCC(C)C)[C@H]1CC2`, the z-score in assay [1] was -0.0871; in assay [2], 0.747 (inactive); in [3], -0.349 (inactive); in assay [5], -0.413 (inactive); in assay [6], 0.49 (inactive); in assay [7], 0.258 (inactive). The z-score is -1.31 (inactive) in [8] and 0.0402 in assay [9]. The composite z-score in assay [4] was 0.777 (inactive); in [10], -0.0525.

Turning to `CCOC(=O)CCN1C(=O)[C@H]2[C@H]3[C@H](O)[C@H](O)CC(=NNC(=O)OCc4ccc(OC)cc4)[C@@H]3CC[C@H]2C1=O`, the z-score in assay [1] is -0.54; in [2], 0.458 (inactive); in assay [3], -1.24 (inactive); in assay [5], -0.0242 (inactive); in [6], -0.217 (inactive); in assay [7], 0.149 (inactive). Besides, the figures for the z-score in [8] and in [9] were 0.237 (inactive) and -1.14, respectively. For the same compound, the values for the composite z-score in assay [4] and in assay [10] were 0.489 (inactive) and -0.171, respectively.

`CC(CCN1CCCCc2nc(C)c(C)cc21)=NOC(C)CN1CCCc2nc(C)c(C)cc21` (stereo not given): the z-score in assay [1] is -0.0636; in assay [2] it was -0.0975 (inactive); in assay [3], -0.542 (inactive); in assay [5] it was 1.03 (inactive); in [6], 0.325 (inactive); in [7], 0.529 (inactive). The z-score in [8] is -0.936 (inactive); in [9] it was -0.0794. Besides, the composite z-score in assay [4] was 0.333 (inactive); in assay [10], 1.56.

With `CCOC(=O)CCN1C(=O)[C@H]2[C@H]3[C@H](O)[C@H](O)CC(=O)[C@H]3CC[C@H]2C1=O`, the z-score in assay [1] was -0.228; in assay [2], -0.329 (inactive); in assay [3], 0.552 (inactive); in assay [5] it was 0.0122 (inactive); in [6] it was -0.336 (inactive); in assay [7], 0.231 (inactive). The results for the z-score in assay [8] and in [9] were -1.81 (inactive) and 0.566, respectively. For the same compound, the composite z-score in assay [4] is -2.85 (inactive); in [10] it was 0.065.
